Only some compounds are listed: those with a hit (about 5.2% of all), similar ones and a draw of the others.
NRP1-CendR mod – modulators of CendR peptide binding to NRP-1, primary screen, biochemical, fluorescence polarization, uHTS; FAM-RPARPAR peptide binding to NRP-1; AID 602438, 2012; Neuropilin-1 (Homo sapiens), O14786; 360,000 compounds, 0.85% hits; inhibition, % at 25 µM;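 active means inhibition or corrected inhibition above about 18%, plus a signal ratio from 0.5 to 1.5, limit read from the data, passing the limit was not always enough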
A3A deaminase – APOBEC3A ssDNA deaminase inhibitors, primary screen, selectivity assay for APOBEC3G inhibitor project, biochemical, FAM/TAMRA oligo cleavage fluorescence | DNA dC->dU-editing enzyme APOBEC-3A (Homo sapiens), P31941 | recombinant A3A, FAM/TAMRA ssDNA deamination fluorescence | inhibition, % at 20 µM | 330,000 compounds, 0.41% hits;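 active means at least 40% inhibition at 20 µM here, with at most 30% in a related deaminase screen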;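 further: plate controls were A3A with DMSO for no effect and wells lacking A3A enzyme for full effect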
PfM18AAP inh – PfM18AAP inhibitors, malaria aminopeptidase, primary screen, biochemical, QFRET, recombinant enzyme; H-Glu-NHMec fluorogenic cleavage; inhibition, % at 7.35 µM; AID 1822, 2009; 290,000 compounds, 1.2% hits;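 active means inhibition above the campaign mean inhibition over all tested compounds plus 3 SD, cut at about 28% in these data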;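 further: 0% = plate median of test compound wells and 100% = 2 mM ZnCl2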
Yeast superoxide – reduction of superoxide in aged yeast, primary screen, HTS | S. cerevisiae aged cells, superoxide DHE fluorescence; hits give low values | superoxide response (% of plate mean), % at 10 µM | 330,000 compounds, 0.18% hits;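 active means superoxide response under a set limit, about three screen SD below normal, cut at about 65% in these data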;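 further: yeast aged for seven days with compound at 30 °C before DHE staining; 100% = average MFI of all compound-treated wells on the plate with controls excluded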
ALR H2O2 inh – inhibitors of human ALR sulfhydryl oxidase, primary screen, biochemical, H2O2 detection, HRP-luminol luminescence, single point. purified ALR, DTT oxidation. FAD-linked sulfhydryl oxidase ALR (Homo sapiens), P55789. AID 485317, 2010. 290,000 compounds, 3.8% hits. inhibition, % (no concentration beside the values);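 active means mean replicate inhibition above about 79%, with every replicate also reaching it, limit read from the data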
Target sequence (P55789 whole entry, looked up): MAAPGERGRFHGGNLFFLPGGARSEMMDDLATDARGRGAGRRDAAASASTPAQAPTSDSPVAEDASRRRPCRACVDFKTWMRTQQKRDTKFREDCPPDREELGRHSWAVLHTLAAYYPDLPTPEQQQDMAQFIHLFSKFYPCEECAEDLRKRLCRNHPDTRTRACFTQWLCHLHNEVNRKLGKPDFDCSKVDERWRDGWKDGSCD
A3G deaminase – APOBEC3G DNA deaminase inhibitors, primary screen, biochemical, fluorescence, single-stranded DNA substrate, uHTS; DNA dC->dU-editing enzyme APOBEC-3G (Homo sapiens), Q9HC16; recombinant A3G, ssDNA deamination FAM/TAMRA fluorescence; inhibition, % at 20 µM; 330,000 compounds, 0.28% hits; AID 493012, 2011;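 active means inhibition of at least 40% at 20 µM, with no more than 30% in the related APOBEC3A deaminase screen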;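 further: plate controls were DMSO wells with A3G for no effect and wells lacking A3G enzyme for full effect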
Target sequence (Q9HC16 whole entry, looked up): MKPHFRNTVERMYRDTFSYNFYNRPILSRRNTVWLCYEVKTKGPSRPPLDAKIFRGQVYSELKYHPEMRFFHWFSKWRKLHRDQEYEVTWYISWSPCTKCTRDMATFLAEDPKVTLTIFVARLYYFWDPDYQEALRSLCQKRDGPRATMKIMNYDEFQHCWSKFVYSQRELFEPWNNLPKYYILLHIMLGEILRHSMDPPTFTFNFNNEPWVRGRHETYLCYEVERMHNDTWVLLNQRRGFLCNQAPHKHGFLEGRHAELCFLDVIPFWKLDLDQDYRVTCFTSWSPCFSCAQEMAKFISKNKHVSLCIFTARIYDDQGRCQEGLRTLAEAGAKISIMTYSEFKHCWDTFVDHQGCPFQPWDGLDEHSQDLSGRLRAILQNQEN
Active calls of the source: *; u = inconclusive; x = not tested or not shown.

SMILES	NRP1-CendR mod	A3A deaminase	PfM18AAP inh	Yeast superoxide	ALR H2O2 inh	A3G deaminase
CC1=C(C(=O)OC2CCCCC2)C(c2ccccc2)NC(=O)N1 (stereo not given)	0	4	3	106	97*	-1
CCOC(=O)c1c(C)oc2c1c(C(c1ccccc1)N1CCOCC1)c(O)c1ccccc12 (stereo not given)	-7	3	9	93	-11	5
COc1ccc(N2C(=O)CC(Sc3nc4ccccc4s3)C2=O)cc1OC (stereo not given)	1	-4	-28	107	97*	-3
O=C1CCC(C(=O)O)N1 (stereo not given)	-22	-1	7	100	-10	-7
Cc1ccc(NC(=S)N2CCCCC2)cc1C	3	0	-8	83	-4	-4
NC(=O)C1=C[C@H](c2ccc3c(c2)OCO3)C[C@H](OCc2ccc(CO)cc2)O1	4	-1	12	96	-48	-6
Nc1ncn(C2O[C@H](CO)[C@@H](O)[C@H]2O)c(=O)n1 (stereo not given in full)	x	2	x	99	1	-6
COc1cc(C2c3c(oc4cc(C)c(C)cc4c3=O)C(=O)N2c2cc(C)ccn2)ccc1O (stereo not given)	-6	-1	3	97	4	-6
Cc1ccc(-n2c(-c3ccc(Br)cc3)c[n+]3c2CCc2ccc4cccnc4c2-3)cc1	-15	x	0	128	6	x
COC(=O)c1c(C(=O)OC)c(-c2ccc(F)cc2)n2c1CSC2	3	-1	-6	76	99*	-10
COc1ccc(N2CCN(C(=O)CCN3C(=O)C4C5C=CC(C5)C4C3=O)CC2)cc1 (stereo not given)	-8	-4	-2	101	68	-8
Nc1cccc(NC(=O)c2ccco2)c1	3	2	-3	110	99*	-2
N#C/C(=C\c1ccc(N2CCOCC2)o1)C(=O)NCC1CCCO1 (stereo not given)	-257	1	13	118	86*	0
Cc1oc(-c2ccccc2Cl)nc1CS(=O)CC(=O)NCc1ccccc1Cl (stereo not given)	-7	-3	5	112	99*	-6
CN(C)/C(=N\S(=O)(=O)c1ccccc1)c1ccccc1	27*	4	-7	107	x	0
Oc1ccccc1/C=N/n1c(-c2ccccc2)n[nH]c1=S	6	-7	26	115	98*	27
COc1cccc(Oc2nnnn2-c2ccccc2)c1	0	1	-2	109	-15	-2
Cc1c(NS(=O)(=O)c2ccccc2)c(=O)n(-c2ccccc2)n1C	11	-3	-10	106	-7	-5
O=C(CNC(=O)c1ccco1)OCC(=O)c1ccc(Cl)cc1	-2	-3	-12	99	x	-6
CCC(=O)Nc1cc(NC(=O)CSc2nnc(C(C)C)n2CC)ccc1C	10	2	5	89	13	-1
Brc1ccc(Sc2cnc3ccccc3n2)cc1	23*	-1	1	92	-12	-4
Cc1csc(SCC(=O)Nc2ccccc2)n1	-5	-2	0	97	25	-6
N#Cc1c(SCC(=O)Nc2ccc(C(F)(F)F)cc2)sc2c(O)cc(=O)[nH]c12	-9	2	9	81	95*	-3
CCN(CCNC(=O)CN(C)S(=O)(=O)c1cccc2nsnc12)c1ccccc1	0	-6	19	97	98*	-3
CNc1cccccc1=S	25*	37	-1	112	-10	68
SMILES	NRP1-CendR mod	A3A deaminase	PfM18AAP inh	Yeast superoxide	ALR H2O2 inh	A3G deaminase
CCOc1cccc(/C=N/NS(=O)(=O)c2ccc(C)c([N+](=O)[O-])c2)c1O	-2	-2	-3	98	22	-6
Cc1cc(SCC(=O)N2CCN(C(=O)c3ccco3)CC2)c(C)cc1Br	22*	1	x	102	-2	5
CCOc1ccc(NC(=O)CN2C(=O)C3CC=CCC3C2=O)cc1 (stereo not given)	11	4	-1	106	1	-1
CCOC(=O)/C=C1\SCC(=O)N1CCOc1cccc(Br)c1	-9	4	-1	95	-2	4
Clc1nssc1=Nc1nncs1	5	-2	x	100	38	71*
COc1cccc(N2CCN(CC(=O)NC(C)c3ccccc3)CC2)c1 (stereo not given)	11	-2	-5	94	81*	-9
CC1CCN(CC(=O)N2c3ccccc3CCc3ccccc32)CC1	-4	0	-13	84	84*	-9
Cc1ccc(S(=O)(=O)Nc2cc(C(C)C)c(O)cc2C)cc1	-7	3	-20	94	97*	-1
O=C(c1ccc2c(c1)OCO2)N1CCN(c2ccc(F)cc2)CC1	8	-1	-4	107	97*	0
C=CCn1c(SCC(=O)Nc2cccc3ccccc23)nc(O)c(CC)c1=O	2	0	13	104	98*	-5
O=C(Nc1ccc2c(c1)ncn2-c1ccccc1)c1ccco1	8	4	4	96	-27	-1
O=C(CCN1CCN(c2ccc(Cl)cc2)CC1)Nc1ccccc1F	8	3	2	148	88*	-2
C=CCOc1ccc(/C=N/Nc2ccccn2)cc1OC	4	1	-2	97	15	-10
Oc1c(Br)cc(Br)cc1CNc1ccccn1	0	-4	1	96	98*	-7
COc1cc(/C=C(/NC(C)=O)C(=O)O)cc(Cl)c1OCc1ccc(Br)cc1	7	4	3	99	95*	-2
CCc1cc(C(=O)NNC(=O)CCN2CCN(c3ccccc3)CC2)sc1C	16	34	0	105	2	5
CCc1ccc(NC(=O)c2ccc3ncsc3c2)cc1	x	x	5	x	x	x
CC(C)(O)C(=O)NNC(=S)NCc1ccco1	7	0	42*	95	0	-7
CCOc1ccc(/C=N/NC(=O)C(C)N(c2ccc(OC)cc2)S(C)(=O)=O)cc1 (stereo not given)	3	-3	3	94	-8	-1
CS(=O)(=O)c1nc([N+](=O)[O-])nn1CCCc1ccccc1	7	1	x	98	10	-2
CN1C(=O)C2C(c3ccc(N(C)C)cc3)NN(Cc3ccccc3)C2C1=O (stereo not given)	-8	1	9	92	98*	-6
COc1ccc(N2CCN(c3nc4ccccn4c(=O)c3C=O)CC2)cc1	-12	-3	4	120	u	-3

Bioassay records: PubChem, several laboratories
